# Compound activity (PubChem BioAssay)
# Lassa entry inh: blocks Lassa virus binding to or entry into cells. Lassa virus pseudotype entry inhibition, cell reporter. Potency, µM (top dose mostly 37.9 µM), for the others: top-dose activity change, negative = inhibition, hits mostly inhibitors. 300,000 compounds, 1.2% hits; calls by dose curve; tested in HEK293 cells; also: potency is read from the fitted curve at half-maximal effect; % is scaled to controls: 0 for no effect and ±100 for the full control effect; nearly all actives have a fitted effect of over 50% in size
# AMA1 RON2 block: inhibitors of Plasmodium falciparum AMA1-RON2 interaction | AlphaScreen AMA1-biotinylated RON2 peptide binding | Potency, µM (top dose mostly 58.2 µM), for inactives: at the highest dose activity change, negative = inhibition, usual class: inhibitors | 360,000 compounds, 0.2% hits; active = well fitted inhibition curve with a large enough effect; inconclusive = small, poorly fitted or top-dose-only effect; inactive = no such curve, though single readings can be large or run the other way;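 also: potency is read from the fitted curve at half-maximal effect; 0% = vehicle wells and -100% = peptide control; nearly all actives have a fitted effect of over 45% in size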
#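 AMA1 (3D7) with his tag at 25 nM final met compounds first, then biotinylated RON2 peptide at 25 nM; detection used donor plus acceptor beads, 10 µg/mL apiece, read by AlphaScreen after 30 min at room temperature.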
# Cycloheximide cs: counter-screen for Shiga toxin inhibitors: cycloheximide protein synthesis inhibition; cell reporter, cycloheximide protein synthesis inhibition counterscreen; max response, %; 300,000 compounds, 12% hits; in the data active = max response mostly above about 13%, no sharp cut-off; inactive = mostly below about 14%; also: read at 38.3 µM for the half of the compounds with a filed dose; 0% is about no effect
# Marburg entry inh: inhibitors of Marburg virus binding or cell entry; AID 540276; Potency, µM (highest dose often 37.8 µM), for inactives: at the highest dose activity change, negative = inhibition, hits mostly inhibitors; Marburg virus pseudotyped entry inhibition, cell reporter; 300,000 compounds, 1.8% hits; calls by dose curve; tested in HEK293 cells; also: potency is read from the fitted curve at half-maximal effect; % is scaled to controls: 0 for no effect and ±100 for the full control effect
# Shiga inhibitor: inhibitors of Shiga toxin in Vero cells; Vero cells, Shiga toxin protein synthesis inhibition reporter; inhibition, % at 38.7 µM; 290,000 compounds, 9.2% hits; AID 2315; in the data active = inhibition mostly above about 28%, no sharp cut-off; inactive = mostly below about 43%; also: 0% is about no effect
# The depositor's hits bear a star; ? = inconclusive; / = not tested or not shown; ! = not confirmed by another sample; [ ] = dose if it differs, or a comment. Shown is part of a subset that was picked to be rich in hits.
SMILES,Lassa entry inh,AMA1 RON2 block,Cycloheximide cs,Marburg entry inh,Shiga inhibitor
CCCCNC(=S)NNC(=O)c1ccncc1,25%[46.1 µM],47%,-5,-1%[46.1 µM],-13
O=C(C[C@@H]1C=C[C@@H](NC(=O)C2CC2)[C@@H](CO)O1)NCc1ccccc1Cl,/,-2%,/,/,/
Cc1ccc(-c2nnc(SCC(=O)NCCN3C(=O)CSC3=O)n2C)cc1,11%,9%,/,?,/
CCOc1cccc2sc(N(CCCN(C)C)C(=O)c3ccc(S(=O)(=O)N(CC)Cc4ccccc4)cc3)nc12,?,-26%,-6,?,-16
CCOC(=O)C1=C(Cc2ccc(C)cc2)C(=O)c2ccccc2C1=O,/,/,19*,3%,10
O=C(O)c1cc2c(s1)CCCC2,-16%,43%,-3,4%,-2
O=c1c2ccccc2nc(-c2ccco2)n1/N=C/c1ccco1,0%,-3%,16*,-15%,55
CC(C)(C)NC(=O)COC(=O)c1ccc2c(c1)C(=O)N(Cc1ccco1)C2=O,-9%,-8%,-4,2%[46.1 µM],-16
CCOC(=O)Cc1csc(N/C(=N/S(=O)(=O)c2cc(Br)ccc2OCC)c2ccccc2)n1,4%,?,-4,?,-2
COc1ccc(-c2cc3nc(C)cc(N)n3n2)cc1,?,2%,15*,?,73
CCCC(=O)N/C(N)=N/c1nc(C)c2ccccc2n1,?,-18%,17*,?,18
CCOC(=O)c1ccc(NC(=S)NNC(=O)COC)cc1,1%,58%,-1,11%,-7
O=C(O)c1ccc(NC2=C/C(=N/S(=O)(=O)c3ccccc3)c3ccccc3C2=O)cc1,7.1µM*,?,-6,4µM*,-11
Cc1ccc(C(=O)Cn2cnc3ccccc3c2=O)cc1C,?,-15%,64*,24%,104*
CCC(C)(C)NC(=O)C(c1cccnc1)N(C(=O)c1csnn1)c1ccccc1 (stereo not given),/,9%,6,/,16
Cc1ccc(NC(=O)COC(=O)CCOc2ccccc2C)cc1,2%[46.1 µM],-2%,-5,-6%[46.1 µM],-25
CC1CCC/C(=N\NC(=S)Nc2ccccc2)C1 (stereo not given),?,-1%,79*,?,102*
O=C(N/N=C/c1ccc(N2CCCCC2)o1)c1ccccc1,12%,-1%[11.6 µM],37*,?,75*
O=C(NCC1OCCCN1S(=O)(=O)c1cc(F)ccc1F)C(=O)NC1CCCCCC1 (stereo not given),/,6%,15*,/,6
Cc1cc(OCc2cc(C(=O)NC(C)c3c(C)nn(C)c3C)no2)cc(C)c1Cl (stereo not given),/,-2%,41*,/,111*
Cc1cccc(N=Cc2c(O)n(C)c(=O)n(C)c2=O)c1,13%,-6%,9,8%,25*
CCOC(=O)Cc1csc(NC(=O)c2sc3nc4ccc(CC)cc4cc3c2N)n1,10%,-1%,24*,?,81*
NS(=O)(=O)c1cc(C(=O)Nc2ccc3c(c2)CCC3)ccc1Cl,?,-1%,20*,?,89*
CCN(CC)CCn1c2ccccc2c2cnc(N)c(C#N)c21,?,2%,-4,11µM*,-8
Cc1cc2nc(-c3cc(N4CCOCC4)ccc3[N+](=O)[O-])ccn2n1,9%,-6%,-10,6%[46.1 µM],-5
SMILES,Lassa entry inh,AMA1 RON2 block,Cycloheximide cs,Marburg entry inh,Shiga inhibitor
O=C(NC(=S)Nc1cccc2ncccc12)c1ccccc1,2%[46.1 µM],23%,30,3%[46.1 µM],97
CN1CCN(c2ccc(NC(=O)N3CCc4ccccc43)cc2)CC1,-31%[46.1 µM],0%,18*,?,20
COc1ccc(NC(=O)CSc2c3c(nc4ccccc24)CCC3)c(OC)c1,-15%[46.1 µM],-9%,0,2.2µM*,-17
Cc1ccc(S(=O)(=O)NC(CC(N)=O)C(=O)O)cc1 (stereo not given),?,-2%,2,?,14
CCCn1ncc(CN2CCC(C(=O)Nc3cccc(-c4cccc(F)c4)c3)CC2)c1C,?,-1%,-5,2.5µM*,-10
COc1ccc(C(CNC(=O)CN(C)S(=O)(=O)c2ccc(C)cc2)N2CCCC2)cc1 (stereo not given),0%[46.1 µM],0%,/,?,/
CCOc1ccccc1C(=O)Nc1ccc2nc3c(c(Nc4ccc(OC)c(OC)c4)c2c1)CCCC3,10µM*,/,/,?,/
COc1ccc(Sc2ccccc2CN(C)C)cc1OC,21%,-2%,1,4%,-6
C=CCSC1=N/C(=C/c2ccsc2)C(=O)N1c1ccccc1,1%,4%,1,-16%,-8
CCOc1ccc2nc(NC(=O)C3=NNC(=O)CC3)sc2c1,22%,41%,17*,?,69
O=C(NCCCN1CCCCC1)C1CCN(S(=O)(=O)N2CCC3(CC2)OCCO3)CC1,3%[46.1 µM],9%,-3,3%[46.1 µM],1
O=C(/C=C/c1ccc(F)cc1)c1cc(Br)ccc1O,?,-4%,15*,5%[46.1 µM],77*
O=C(Nc1ccccc1)Nc1nc(-c2ccccc2)cs1,/,6%,45*,/,39
CN(C[C@H](O)COc1ccc(OC[C@H](O)CN(C)C2CCCCC2)cc1)C1CCCCC1,/,/,/,10µM*,/
COc1ccc(C(=S)N2CCCCC2)cc1Br,-1%,-5%,1,20%[46.1 µM],11
CCCC(=O)Nc1cccc(-c2nc3ncccc3o2)c1,-9%[46.1 µM],/,/,/,/
CC1CCCN(CCCOc2ccc(Br)cc2Cl)C1 (stereo not given),?,?,22*,?,41*
N#Cc1ccc(-c2cn3c(n2)SCC3)cc1,/,-3%,36*,/,64*
Cc1ccc(NC(=S)N/N=C2\CC3CC=CC23)c(C)c1 (stereo not given),/,93%,20*,/,56
Cc1ccsc1CN(C)CC(=O)Nc1ccccc1C(=O)NC1CC1,3%,31%,/,-17%,/
c1ccc(-c2ccc(CN3CCSCC3)cc2)cc1,8%[46.1 µM],-14%,25*,22%[46.1 µM],77*
C[C@@H]1CN[C@H](CCO)/C1=C\c1ccccc1,/,0%,/,/,/
CC(OC(=O)Nc1ccccc1)C(=O)OC1CCCCC1 (stereo not given),11%[46.1 µM],12%,/,?,/
CCn1c(SCC(=O)Nc2ccccc2C)nc2nc3c(cc2c1=O)COC(C)(C)C3,/,0%,-1,/,3
O=C(CSc1ccccc1)N1CCN(S(=O)(=O)c2ccccc2)CC1,2%,18%,-2,12%,-4
SMILES,Lassa entry inh,AMA1 RON2 block,Cycloheximide cs,Marburg entry inh,Shiga inhibitor
Cc1occc1-c1nnc(SCC(=O)Nc2ccccc2)n1CCc1ccccc1,-3%,-6%,12,-6%,-4
CCOc1cc(/C=C(\C#N)C(=O)Nc2ccccn2)ccc1O,10%[46.1 µM],-2%,13*,?,44
CCOC(=O)c1ccc(COc2ccc(C(C)C)cc2)o1,?,25%,73*,?,102*
O=C(O)CNC(=O)/C(=C\c1ccc2c(c1)OCO2)NC(=O)c1ccc(Br)cc1,-7%[46.1 µM],0%,-2,20%[46.1 µM],-18
Cc1ccc(NC(=O)Cn2c(=O)c(C)nc3ccccc32)cc1,9%,13%,1,?,-9
COc1ccccc1Nc1c2c(nc3ccc(NC(=O)c4ccc(N(C)C)cc4)cc13)CCCC2,?,/,/,3.2µM*,/
CCCN(CCC)C(=O)Cn1c(=O)n(-c2ccc(CC)cc2)c(=O)c2ccc(C(=O)NCCc3ccccc3)cc21,-7%[46.1 µM],/,/,14%[46.1 µM],/
Cc1[nH]ccc2cc3nc4ccccc4c3cc12,/,11%,/,/,/
O=C(Cn1c(=O)oc2cc(S(=O)(=O)NC3CCCC3)ccc21)Nc1ccc(F)c(F)c1,/,/,/,-12%[46.1 µM],/
CC1(C)CCC(=O)N2CC[C@H]3C[C@H](OC(=O)Nc4ccc5c(c4)OCO5)C[C@@H]1[C@H]32,/,-5%,20*,/,23*
O=C(OCc1csc(-c2ccccc2)n1)c1cccs1,7%,23%,34*,?,49*
Fc1ccc(-c2ccc3c(c2)C2CC3CCN2)cc1 (stereo not given),/,-2%,/,/,/
